Assay [1] can be described thus: endothelial E-selectin expression blockers – imaging, HUVEC, immunofluorescence, MLSMR starter and 10KST1 sets, primary screen (AID 487;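 active means visually confirmed hit in the image check and inhibition above 20%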;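 on inhibition: signal is fraction of cell area covered by stained E-selectin grains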;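 on nuclei count: 100% = median nuclei count of all wells on the same plate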). The note with it: HUVEC TNFalpha-induced E-selectin immunofluorescence imaging, at 2 µM; inhibition: stronger effect = higher value; nuclei count: measured here: cell number, toxicity.
Assay [2] can be described thus: Primary imaging screen for DUSP6 inhibitors that restore phospho-Erk in transfected HeLa cells, chemical complementation (AID 609;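 active means compounds giving at least 50% inhibition in the cell-based MKP-3 phosphatase rescue imaging test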;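 on inhibition: phospho-Erk level distribution per well compared with pooled transfected vehicle control wells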). The note with it: HeLa MKP-3 transfected, phospho-Erk imaging KS statistic, at 10 µM, cells stimulated with TPA for 15 min.
Assay [3] has as its target Dual specificity protein phosphatase 6 (Homo sapiens) (UniProt Q16828). Described as above. Particulars: HeLa MKP-3 transfected, phospho-Erk imaging KS statistic; at 10 µM; stronger effect = higher value; cells stimulated with TPA for 15 min.
Assay [4] deals with Voltage-gated potassium channel subunit beta-2 (Rattus norvegicus) (UniProt P62483). The assay is described as follows: inhibitors of rat Kvbeta2 reductase activity – biochemical, NADPH fluorescence, primary screen (AID 622).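 Further: slope of raw intensity against log time taken from 70 to 1610 s.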 The note with it: recombinant KvBeta, 4-cyanobenzaldehyde reduction, at 10 µM, stronger effect = higher value.
Chain of Voltage-gated potassium channel subunit beta-2 (Rattus norvegicus) (P62483 whole entry, looked up): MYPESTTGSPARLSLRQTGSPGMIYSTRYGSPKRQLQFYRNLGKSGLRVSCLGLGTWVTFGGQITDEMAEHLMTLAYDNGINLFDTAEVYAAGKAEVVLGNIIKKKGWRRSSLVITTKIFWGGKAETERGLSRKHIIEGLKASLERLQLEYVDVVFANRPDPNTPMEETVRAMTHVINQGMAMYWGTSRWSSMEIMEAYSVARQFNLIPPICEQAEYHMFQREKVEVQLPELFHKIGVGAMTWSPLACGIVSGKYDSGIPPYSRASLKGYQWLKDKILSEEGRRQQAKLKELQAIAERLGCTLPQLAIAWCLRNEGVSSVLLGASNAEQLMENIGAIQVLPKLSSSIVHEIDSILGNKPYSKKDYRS
The target is the same in assay [5]. Briefly: enhancers of rat Kvbeta2 NADPH turnover – biochemical, NADPH fluorescence, primary screen (AID 623;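 active means NADPH fluorescence slope more negative than the mean of all samples by about 3 SD, 99.7% confidence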;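 further: fluorescence intensity change per second fitted from 20 to 320 s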). Particulars: Recombinant KvBeta, NADPH fluorescence decrease slope, 10 min; at 10 µM; stronger effect = lower value.
The target of assay [6] is Muscarinic acetylcholine receptor M4 (Homo sapiens) (UniProt P08173). The assay is described as follows: M4-linked GIRK flux change, two-sided – cell-based, HEK293 M4/GIRK, thallium flux, BTC-AM, M4 allosteric agonist project, primary screen (AID 625;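 active means fluorescence slope after compound addition differing from the mean of all tested samples at 99.7% confidence, mostly higher but some lower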;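 further: thallium influx through GIRK channels coupled to M4 in HEK293 cells with BTC-AM dye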). Particulars: at 10 µM, actives lie on both sides.
Chain of Muscarinic acetylcholine receptor M4 (Homo sapiens) (P08173 whole entry, looked up): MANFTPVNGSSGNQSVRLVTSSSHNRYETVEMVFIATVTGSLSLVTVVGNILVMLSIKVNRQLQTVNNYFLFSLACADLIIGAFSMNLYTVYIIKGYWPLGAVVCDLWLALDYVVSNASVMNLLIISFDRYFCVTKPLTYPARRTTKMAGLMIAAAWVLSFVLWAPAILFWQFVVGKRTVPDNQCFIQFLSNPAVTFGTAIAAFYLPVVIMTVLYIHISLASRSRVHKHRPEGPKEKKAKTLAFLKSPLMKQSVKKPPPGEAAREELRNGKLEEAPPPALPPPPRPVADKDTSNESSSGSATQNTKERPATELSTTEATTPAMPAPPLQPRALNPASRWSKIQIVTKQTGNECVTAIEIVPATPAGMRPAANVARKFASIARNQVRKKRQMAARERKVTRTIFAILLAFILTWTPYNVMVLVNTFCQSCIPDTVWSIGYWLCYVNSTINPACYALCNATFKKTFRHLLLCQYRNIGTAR
A short description of assay [7]: inhibitors of larval lipid processing in zebrafish, primary screen, whole organism, PED6 fluorescence, gall bladder and intestine (AID 686;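 active means a full or partial loss of lipid-probe fluorescence in the fish gall bladder, intestine or both, judged by eye; inactive means no fluorescence loss, or compound toxic to the fish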;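 further: larvae 5 to 7 days old with five fish per well; signal comes from phospholipase A2 cleavage of quenched PED6 carried via bile; overnight exposure to compound and PED6 before scoring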). The note with it: Zebrafish larvae PED6 lipid processing, fluorescence scoring; screened at 20 µM (by protocol).
Assay [8] is described as follows: loss of swimming-algae plug formation – whole organism, Chlamydomonas reinhardtii, WT vs cilia-less mutant, absorbance, 96-well, primary screen (AID 463189;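 active means inhibition at or above 50% relative to wild type and mutant plate controls; inactive means inhibition below 50%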;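 further: 0% = wild type cc124 cells in DMSO and 100% = ciliumless bld1 mutant cells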). Particulars: Chlamydomonas reinhardtii gravitaxis, OD600 absorbance, 2 days; at 10 µM; stronger effect = higher value.
Assay [9] can be described thus: reduction of polyQ htt aggregates in cells – imaging, exon1htt(103Q)mCFP cells, high-content imaging, primary screen (AID 483;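 active means visual image review flags a hit and inhibition of aggregation exceeds 20%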;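 further: compound exposure lasted 3 days before fixation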;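 on nuclei count: percent of the per-plate median nuclei count of sample wells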). The note with it: exon1htt(103Q)mCFP cell line, aggregate imaging, at 2 µM; inhibition of aggregation: stronger effect = higher value; nuclei count: measured here: cell count, toxicity.
Assay [10] is described as follows: blockers of RIG-like receptor reporter activation – cell-based, Sendai virus stimulus, luciferase, 10K MLSCN set, TLR/RLR signaling modifier project, primary screen (AID 602276;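 active means inhibition at or above 50% at 10 µM; inactive means inhibition below 50%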;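 further: firefly luciferase from ISG56 promoter only with Renilla not read in this screen; 0% = Sendai virus plus DMSO and 100% = medium plus DMSO without virus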). Particulars: HEK293 RL24 IRF3 luciferase reporter, at 10 µM, stronger effect = higher value.
Assay [11] can be described thus: TLR3 IRF3 reporter activation blockers – cell-based, poly I:C stimulus, luciferase, 10K MLSCN set, primary screen (AID 602277;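 active means inhibition of the reporter signal at or above 50%; inactive means inhibition below 50%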). The note with it: HEK293-TLR3 RL24 IRF3 luciferase reporter, at 10 µM, stronger effect = higher value. In general terms: A reporter such as luciferase makes a cellular process visible.
The mark [12] stands for this setting: measured here: cell density z-score.
The mark [13] stands for this setting: measured here: nuclear c-Myc green intensity z-score.
Where [14] appears, read: measured here: nuclear pErk red intensity z-score, stronger effect = higher value.

Calls of active or inactive are those of the source.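 How the source made its calls, unless noted: active means fluorescence slope higher than the sample average by over 3 SD (cut at about -0.22 in these data, passing the limit was not always enough); inactive means the rest.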

Chain of Dual specificity protein phosphatase 6 (Homo sapiens) (Q16828 whole entry, looked up): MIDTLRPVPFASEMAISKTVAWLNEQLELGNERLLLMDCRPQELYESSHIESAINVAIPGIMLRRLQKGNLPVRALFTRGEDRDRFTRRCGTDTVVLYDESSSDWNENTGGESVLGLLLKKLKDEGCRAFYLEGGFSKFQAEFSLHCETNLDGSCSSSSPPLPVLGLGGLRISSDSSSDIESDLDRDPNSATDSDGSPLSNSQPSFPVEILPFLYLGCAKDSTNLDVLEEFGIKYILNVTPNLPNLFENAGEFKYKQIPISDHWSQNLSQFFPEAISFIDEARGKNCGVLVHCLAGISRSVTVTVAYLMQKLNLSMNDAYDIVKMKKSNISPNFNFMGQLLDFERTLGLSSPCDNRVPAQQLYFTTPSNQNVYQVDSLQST

As usually defined, the inhibition is the change of the read-out against control, counted positive when it falls. With `NC(=O)c1ccccc1OCCOCCOCCOc1ccccc1C(N)=O`, the figures for the inhibition in assay [1], in assay [3] and in assay [8] were -40% (inactive), 3.66% (inactive) and 21.6% (inactive), respectively. Moreover, the nuclei count in assay [1] is 141%. The z-score is 0.988 in assay [2] (setting [12]), 0.573 in [2] (setting [13]) and -0.494 in assay [2] (setting [14]). Besides, the fluorescence slope in assay [4] was -0.379 (inactive); in assay [6], 0.00555 (inactive). In addition, in assay [5], the NADPH fluorescence slope was -3.2e-05 (inactive). The call in assay [7] was inactive.
`Cc1cc(N/C=C/C(=O)c2cccc3ccccc23)no1`: the results for the inhibition in assay [1], in assay [3] and in [8] were -51% (inactive), 13.2% (inactive) and -11.1% (inactive), respectively. Besides, in assay [1], the nuclei count was 95.6%. Moreover, the z-score was -0.324 in [2] (setting [12]), 0.59 in assay [2] (setting [13]) and -0.55 in assay [2] (setting [14]). In addition, the values for the fluorescence slope in assay [4] and in [6] were -0.396 (inactive) and 0.00616 (inactive), respectively. Further, the NADPH fluorescence slope in assay [5] was -2.3e-06 (inactive). Also, the compound was classed as inactive in assay [7].
For `CCOC(=O)c1ccc(NCC(O)COc2ccccc2)cc1` (stereo not drawn), the inhibition in assay [1] is -60.3% (inactive); in assay [3], 3.66% (inactive); in [8], 3.53% (inactive). The nuclei count in assay [1] was 138%. The values for the z-score in assay [2] (setting [12]), in assay [2] (setting [13]) and in assay [2] (setting [14]) were 1.4, -0.621 and -0.757, respectively. Further, the fluorescence slope is -0.343 (inactive) in assay [4] and 0.00673 (inactive) in assay [6]. Moreover, the NADPH fluorescence slope in [5] is -1.2e-05 (inactive). In addition, the compound was called inactive in assay [7].
Regarding `CN(C)/C=C1\N=C(c2cccs2)OC1=O`, the inhibition was -85.3% (inactive) in [1], 1.75% (inactive) in [3] and 26.8% (inactive) in assay [8]. This compound gave a nuclei count in assay [1] of 178%. The z-score in assay [2] (setting [12]) was -0.766; in assay [2] (setting [13]) it was -0.714; in assay [2] (setting [14]), 0.335. Moreover, the fluorescence slope in [4] was -0.406 (inactive); in assay [6], 0.00407 (inactive). Further, in assay [5], the NADPH fluorescence slope was -4e-05 (inactive). In addition, the compound was classed as inactive in assay [7].
With `O=C(CCN1CCc2ccccc21)c1ccc2c(c1)OCCO2`, the inhibition was -46.2% (inactive) in assay [1], -0.159% (inactive) in assay [3] and 3.69% (inactive) in assay [8]. The nuclei count in [1] is 144%. The z-score in assay [2] (setting [12]) is -0.121; in assay [2] (setting [13]), -0.0206; in assay [2] (setting [14]) it was -0.911. Besides, the fluorescence slope in [4] was -0.436 (inactive); in [6], 0.00393 (inactive). In assay [5], the NADPH fluorescence slope is -2.2e-05 (inactive). Besides, the outcome in assay [7] was inactive.
Regarding `Cc1cc(C)n(C(=O)CNC(=O)c2ccc3c(c2)OCCO3)n1`, the inhibition in assay [1] was -96.3% (inactive); in assay [3] it was 18.9% (inactive); in [8] it was 12.4% (inactive). Besides, the nuclei count in assay [1] stood at 162%. The z-score in [2] (setting [12]) was 1.78; in assay [2] (setting [13]), -0.668; in assay [2] (setting [14]) it was -1.28. Further, the fluorescence slope is -0.374 (inactive) in [4] and 0.00504 (inactive) in assay [6]. Besides, the NADPH fluorescence slope in [5] is -5.5e-05 (inactive). Further, in assay [7], the compound was called inactive.
For the compound `Cc1c(C(=O)O)sc(=S)n1-c1ccccc1`, the figures for the inhibition in assay [1], in assay [3] and in [8] were -33.5% (inactive), 20.8% (inactive) and 12.3% (inactive), respectively. In addition, the nuclei count in assay [1] came out at 141%. The values for the z-score in [2] (setting [12]), in assay [2] (setting [13]) and in [2] (setting [14]) were 0.701, -0.0654 and 0.165, respectively. Besides, the fluorescence slope in assay [4] was -0.372 (inactive); in assay [6] it was 0.0076 (inactive). Besides, in [5], the NADPH fluorescence slope was -3.1e-05 (inactive). Further, the call in assay [7] was inactive.
In the case of `CC1(C)CC(=O)C=C(NCCO)C1`, the inhibition is -18.5% (inactive) in assay [1], 20.8% (inactive) in assay [3] and 40.3% (inactive) in [8]. This compound also showed a nuclei count in [1] of 146%. The z-score was 1.01 in [2] (setting [12]), -0.173 in [2] (setting [13]) and -0.675 in assay [2] (setting [14]). Moreover, the fluorescence slope is -0.395 (inactive) in assay [4] and 0.00557 (inactive) in assay [6]. Further, in [5], the NADPH fluorescence slope was -5.8e-05 (inactive). Moreover, the compound was called inactive in assay [7].
Consider `O=C(c1ccc(N2C(=O)C3CC=C(Cl)CC3C2=O)cc1)N1CCCCC1` (stereo not drawn), for which the inhibition was -148% (inactive) in [1], 15.1% (inactive) in assay [3] and -0.983% (inactive) in assay [8]. Besides, the nuclei count in [1] was determined as 163%. The z-score is 0.548 in assay [2] (setting [12]), -0.00489 in assay [2] (setting [13]) and -2.02 in assay [2] (setting [14]). Besides, the fluorescence slope in [4] is -0.379 (inactive); in [6], 0.00666 (inactive). Further, the NADPH fluorescence slope in assay [5] was -2.5e-05 (inactive). Moreover, the compound was called inactive in [7].
`O=c1/c(=C/c2ccccn2)sc2n1CN(c1ccccc1)CN=2`: the inhibition in assay [1] is 15.3% (inactive); in assay [3] it was 34.2% (inactive); in assay [8] it was 32% (inactive). In [1], this compound registered a nuclei count of 137%. The figures for the z-score in [2] (setting [12]), in [2] (setting [13]) and in assay [2] (setting [14]) were 0.878, 0.58 and -0.986, respectively. For the same compound, the fluorescence slope was -0.4 (inactive) in [4] and 0.00773 (inactive) in assay [6]. In assay [5], the NADPH fluorescence slope was -4.8e-05 (inactive). The outcome in assay [7] was inactive.
As to `O=P(O)(c1ccccc1)c1ccccc1O`, the inhibition in assay [1] is 2% (inactive); in assay [3], 5.57% (inactive); in [8], 28.7% (inactive). The nuclei count in assay [1] turned out to be 77.2%. The z-score in assay [2] (setting [12]) came out at 0.571; in assay [2] (setting [13]), 0.329; in [2] (setting [14]) it was 0.814. The figures for the fluorescence slope in assay [4] and in [6] were -0.452 (inactive) and 0.00546 (inactive), respectively. Besides, the NADPH fluorescence slope in [5] is -1.5e-05 (inactive). Moreover, the result in [7] was inactive.
As to `COc1ccc(C(=O)N2CCCC(c3ccccc3)C2)cc1` (stereo not drawn), the results for the inhibition in assay [1], in assay [3] and in [8] were -91.1% (inactive), -7.79% (inactive) and 8.1% (inactive), respectively. In [1], the nuclei count came out at 167%. Moreover, the z-score in assay [2] (setting [12]) was -0.133; in assay [2] (setting [13]), 0.389; in assay [2] (setting [14]), 0.742. In addition, the fluorescence slope was -0.406 (inactive) in [4] and 0.00466 (inactive) in assay [6]. Further, in assay [5], the NADPH fluorescence slope was -4.3e-05 (inactive). Also, in [7], the outcome was inactive.
For `COc1ccc(-n2c(C)c(C(C)=O)c3cc(O)ccc32)cc1`, the inhibition in assay [1] is 4.2% (inactive); in [3], 9.39% (inactive); in [8], 30.2% (inactive). The compound also came in with a nuclei count in assay [1] of 135%. Also, the z-score in [2] (setting [12]) was -0.551; in assay [2] (setting [13]), -0.198; in [2] (setting [14]), 0.861. Further, the fluorescence slope in [4] is -0.4 (inactive); in assay [6], 0.00708 (inactive). Further, the NADPH fluorescence slope in assay [5] was -4.1e-05 (inactive). Also, in [7], the result was inactive.
Regarding `CCOC(=O)c1cc(CC)sc1NC(=O)C1CC1`, the results for the inhibition in assay [1], in assay [3] and in assay [8] were 5.7% (inactive), 1.75% (inactive) and -9.3% (inactive), respectively. In assay [1], this compound had a nuclei count of 151%. For the same compound, the z-score in [2] (setting [12]) is 0.13; in [2] (setting [13]), -0.277; in [2] (setting [14]), 0.203. The fluorescence slope is -0.369 (inactive) in assay [4] and 0.0058 (inactive) in [6]. In addition, the NADPH fluorescence slope in assay [5] was -6.8e-05 (inactive). In assay [7], the result was inactive.
Consider `O=C(CN(Cc1ccco1)C(=O)CNS(=O)(=O)c1ccc(Cl)cc1)NCc1ccc(F)cc1`, for which the inhibition of aggregation in assay [9] is -10.4% (inactive). Further, the results for the nuclei count in assay [9] and in assay [1] were 97.5% and 159%, respectively. For the same compound, the figures for the inhibition in assay [1], in [10] and in assay [11] were -185% (inactive), 22.1% (inactive) and 27.5% (inactive), respectively. Also, the results for the fluorescence slope in assay [4] and in assay [6] were -0.567 (inactive) and 0.00551 (inactive), respectively. The NADPH fluorescence slope in [5] was -6.4e-06 (inactive).
